The list is not random: actives were taken first. Their share in the collection is about 8.3%.
Chronic BCR inh – inhibitors of chronic active B-cell receptor signaling; ABC-DLBCL IkBa-CBG/CBR reporter, luminescence ratio, 4 h; hit rate 0.05% among 340,000; Potency, µM (titrated, usually from 46.1 µM), for inactives: at the top dose activity change, negative = inhibition, hits mostly inhibitors; active = well fitted inhibition curve with a large enough effect in the signal ratio, with a control signal flat, not every such curve was filed as active; inconclusive = small, poorly fitted or top-dose-only effect, or effect the other way, or a change in a side signal; the % refers to the signal ratio;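 note: potency is the fitted concentration of half-maximal effect; plate controls were basal doxycycline-induced cells for no effect and cells given 10 µM MG132 for full effect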
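Cell line TMD8 (human ABC DLBCL), stably expressing tet-inducible CBG68-IkBa fusion and CBR; IMDM/0.5% FBS; cpd up to 46 uM; dox induction, 4 h, 37C/5% CO2; dual luminescence; green/red ratio; MG132 control.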
MCF10A rereplic – DNA re-replication induction in MCF 10a cells; Potency, µM (highest dose often 46.1 µM), inactives show at the top dose activity, positive = re-replication, most hits filed as activators; MCF 10A DNA re-replication, Hoechst nuclear intensity, 48 h; hit rate 2.9% among 350,000; note: potency is the fitted concentration of half-maximal effect; % of control where 0% means no effect; nearly all actives have a fitted effect of over 50% in size
SW480 rerep – induces DNA re-replication in SW480 colon adenocarcinoma cells | hit rate 1.8% among 340,000 | Potency, µM (series often up to 46.1 µM), inactives show top-dose re-replication activation, hits mostly activators | SW480 DNA re-replication, Hoechst DNA content imaging, 48 h; note: potency is the fitted concentration of half-maximal effect; % of control where 0% means no effect; nearly all actives have a fitted effect of over 55% in size
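Quantitative HTS format with DMSO vehicle controls; 48 hr drug incubation at 37 C, then 40 min Hoechst staining and scanning imager measurement at 405 nm excitation.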
Gal4-VP16 FLuc – counter-screen for ROR gamma inhibitors: Gal4-VP16 reporter; AID 2546; Potency, µM (titrated, usually from 53.6 µM), for the others: top-dose activity, negative = inhibition, hits mostly inhibitors; Drosophila S2 Gal4-VP16 UAS-luciferase, luminescence, 20 h; hit rate 3.5% among 310,000;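 note: Gal4-VP16 expression switched on by copper sulfate through the metallothionein promoter; potency is the fitted concentration of half-maximal effect; % is set by controls: 0 for no effect and ±100 for the full control effect; nearly all actives have a fitted effect of over 50% in size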
Giardia killer – Giardia lamblia killing; hit rate 0.15% among 340,000; AID 540267; activity change, % at 7.66 µM, hits read low; Giardia lamblia trophozoite viability; in the data active = activity change below about -80%; inconclusive = between about -30% and that limit;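 note: parasites exposed to compound for two days anaerobically before the ATP read; % is set by controls: 0 for no effect and ±100 for the full control effect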
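Luminescent ATP signal served as the viability read-out, measured 15-30 min after adding ATP detection reagent to trophozoites that had been incubated with compounds for 48 hrs at 37 deg C anaerobically at 100 cells/well.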
RORg inh – ROR gamma (mouse) transcription inhibition; Drosophila S2 Gal4-RORgamma UAS-luciferase reporter, 20 h; AID 2551; P51450; hit rate 5.4% among 310,000; Potency, µM (highest dose often 53.6 µM), for the others: top-dose activity change, negative = inhibition, actives largely listed as inhibitors; note: potency is the fitted concentration of half-maximal effect; % is set by controls: 0 for no effect and ±100 for the full control effect; nearly all actives have a fitted effect of over 60% in size
Target sequence (P51450 whole entry, looked up, the tested form may be a part): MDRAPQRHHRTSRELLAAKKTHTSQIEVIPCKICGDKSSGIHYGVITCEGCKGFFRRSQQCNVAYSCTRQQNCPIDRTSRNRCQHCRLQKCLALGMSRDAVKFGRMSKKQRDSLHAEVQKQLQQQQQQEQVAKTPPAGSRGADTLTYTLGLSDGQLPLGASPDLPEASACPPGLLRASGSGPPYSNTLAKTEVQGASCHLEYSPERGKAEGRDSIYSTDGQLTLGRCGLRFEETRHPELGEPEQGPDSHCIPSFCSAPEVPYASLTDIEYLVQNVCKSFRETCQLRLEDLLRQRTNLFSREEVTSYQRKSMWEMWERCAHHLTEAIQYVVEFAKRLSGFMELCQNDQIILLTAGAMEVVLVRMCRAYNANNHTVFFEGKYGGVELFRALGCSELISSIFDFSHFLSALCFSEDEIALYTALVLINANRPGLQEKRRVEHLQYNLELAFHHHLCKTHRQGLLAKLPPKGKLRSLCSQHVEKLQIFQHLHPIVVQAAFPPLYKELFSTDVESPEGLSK
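Using a luciferase readout, inhibitors were identified by reduced reporter activity in Drosophila cells coexpressing a copper-inducible Gal4–ROR gamma fusion and UAS-driven Photinus luciferase, incubated 20 hr after 700 uM copper sulfate.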
An asterisk follows results filed as active; u = inconclusive; x = no result given. Unless noted, calls come from the whole dose curve; as a rule, active = well fitted curve in the direction sought with a large enough effect; inconclusive = small, poorly fitted or top-dose-only effect, or another doubt; inactive = no such curve, though single readings can be large; an effect the other way counts as inactive or inconclusive.

SMILES	Chronic BCR inh	MCF10A rereplic	SW480 rerep	Gal4-VP16 FLuc	Giardia killer	RORg inh
O=C(NN1C(=O)c2cc(Br)ccc2NC1c1cc(Br)cc(Br)c1O)c1ccncc1 (stereo not drawn)	u	u	u	7.9µM*	4	5µM*
O=C(Nc1nc(-c2ccccn2)cs1)c1ccc2c(c1)OCCO2	u	10%	1%	10µM*	-28	3.2µM*
NC(=S)NN=C1CCCCCCCCC1	x	0%	9%	x	5	x
C=CCC[C@@H](Cc1ccc(F)cc1)C(=O)OC[C@H](Cc1c[nH]c2ccccc12)NC(=O)[C@@H](CC=C)CC(=O)N[C@H](CO)Cc1ccccc1	-5%	21%	3.7µM*	x	3	x
CCOC(=O)C1=C(C)NC(SC)=C(C#N)C1CC(C)C (stereo not drawn)	u	u	7.3µM*	-2%	6	-7%
CCOC(=O)c1cccc(NC(=O)c2c(NCc3ccccc3)[nH]c(=O)[nH]c2=O)c1	x	5.8µM*	u	x	-4	x
CNC(=O)c1nnsc1S(=O)c1ccc(Cl)cc1 (stereo not drawn)	u	2.3µM*	u	5µM*	-1	1.3µM*
COc1ccc(-c2c(C)nc3c(-c4ccccn4)cnn3c2N)cc1	u	u	13%	10µM*	-21	5µM*
COc1ccc(-c2cccc(-c3cc(=O)oc4cc(OC)cc(OC)c34)c2)cc1	u	0.21µM*	0.23µM*	x	7	x
O=C(NC(=S)N1CCCCC1c1cccnc1)c1ccc(F)cc1 (stereo not drawn)	-9%	-1%	-17%	2.5µM*	14	0.89µM*
COc1ccc(C(=O)N(CCc2ccccc2)Cc2ccccc2)cc1S(=O)(=O)N1CCOCC1	5%	6%	0%	x	5	x
CC(=O)c1ccccc1OCCOc1ncnc2sccc12	3%	3%	-18%	-23%	-2	17%
CCOc1ccc(C(=O)NNC2CC(=O)N(Cc3ccc(Cl)cc3)C2=O)cc1OC (stereo not drawn)	-1%	0%	-1%	1.3µM*	-15	3.2µM*
N#Cc1c(-c2ccc(Cl)cc2)c2c([nH]c1=O)-c1ccccc1OC2	4%	1.8µM*	5.8µM*	-5%	3	-1%
Cc1cc[n+]2cc(-c3cccc([N+](=O)[O-])c3)c(-c3cccc([N+](=O)[O-])c3)cc2c1	4%	-2%	2.6µM*	-5%	-10	-6%
Cc1cc(C)nc(-n2nc(C)cc2NC(=O)C(C)C)n1	7%	0%	-33%	25%	13	5µM*
CSc1nc2ccc3nc(NC(=O)c4ccc(C)cc4)sc3c2s1	-8%	-7%	-3%	-6%	-14	-15%
Cc1cccc(NC(=S)NCCC(C)C)c1	8%	-1%	16%	u	-14	-10%
CN1C(=O)c2ccccc2N(C)C1c1cccc(O)c1 (stereo not drawn)	2%	7%	-2%	1%	-3	24%
Cc1ccc(NC(=O)CCC(=O)N/N=C/c2cccs2)cc1	0%	2%	9.2µM*	13%	-7	10%
COc1cc2c(cc1OC)C(c1ccc(O)cc1)NCC2 (stereo not drawn)	0%	0%	-2%	x	-16	x
COc1ccccc1C(=O)Nc1ccc2c(c1)OCCO2	u	18%	-3%	u	u	u
COc1ccc2c(c1)c(=O)c(C(=O)c1ccccc1)cn2Cc1ccccc1	-19%	u	16µM*	-23%	-17	-18%
Cc1cccn2c(=O)c3cc(C#N)c(=NC(=O)c4ccncc4)n(CCCOC(C)C)c3nc12	6%	4.6µM*	u	2%	16	-44%
CCn1c(COc2ccccc2C)nnc1SCC(=O)CC(=O)Nc1ccccc1	-1%	u	1%	u	6	7.1µM*
Cc1ccc2c(c1)C1CN(C)CCC1N2C(=O)COc1ccccc1F (stereo not drawn)	u	10%	-4%	1%	4	-1%
CCOC(=O)c1cc(S(=O)(=O)N2CCN(c3ccccc3OC)CC2)cn1C	6%	14%	1%	1%	31	8%
Nc1c(C(=O)Nc2ccc(F)cc2)sc2nc(-c3ccco3)ccc12	u	u	u	-6%	0	-2%
CCOC(=O)C1=C2NC(=O)c3ccccc3N2C(=O)C1	-2%	-2%	4%	9%	-4	-5%
O=C(Nc1sc2c(c1C(=O)O)CCCCC2)c1ccco1	u	u	-11%	u	-22	-41%
